Laboratory results taken from PubChem BioAssay.
Values without a mark were called inactive. For part of these data: Measured potencies and affinities stand elsewhere. The source made the active and inactive calls. Unless noted, how the calls were made is not given here.

Tests used:
[1] = antimalarial activity against Dd2 strain (AID 2302;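 active means growth inhibition above 50% at the single 2 µM test dose, taken to imply half-maximal potency below 2 µM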;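 further: 0% = DMSO untreated growth and 100% = chloroquine plus artemisinin killed control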); details: P. falciparum Dd2 in RBCs, LDH growth readout, 72 h; at 2 µM; stronger effect = higher value
[2] = HepG2 cytotoxicity, primary screen, cytotoxicity control for P. falciparum antimalarial project, cell-based, ATP luminescence (AID 2303;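 active means inhibition above 50%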;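 further: 0% = DMSO wells and 100% = digitonin-killed cells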); details: HepG2 viability, 24-48 h, at 10 µM, stronger effect = higher value
[3] = target: L-lactate dehydrogenase (Plasmodium falciparum (isolate CDC / Honduras)) (UniProt Q27743); assay: PfLDH activity inhibition – cell lysate, 3D7 strain, counter-screen for P. falciparum growth inhibition project (AID 2304);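 further: 0% = vehicle and 100% = reference inhibitor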; details: P. falciparum 3D7 crude extract, LDH APAD/NBT absorbance; at 2 µM; stronger effect = higher value
[4] = inhibition of 3D7 malaria parasite growth – strain 3D7 (AID 2306);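 further: 0% = DMSO wells and 100% = chloroquine plus artemisinin control wells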; details: P. falciparum 3D7 erythrocytic growth, LDH absorbance, 72 h; at 2 µM; stronger effect = higher value
[5] = target: Calcium-dependent protein kinase 1 (Plasmodium falciparum (isolate 3D7)) (UniProt P62344); assay: PfCDPK1 kinase inhibitors, biochemical, TCAMS library (AID 1159585; cut-off not given, nearly all actives have IC50 up to about 0.98 µM;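 further: inhibitors leave more ATP so luminescence rises with inhibition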); details: recombinant PfCDPK1, Kinase-Glo ATP depletion luminescence
[6] = target: Plasmodium falciparum protein kinase 6 (PK6, PF3D7_1337100) (UniProt Q8IDW1); assay: PfPK6 kinase inhibitors, biochemical, TCAMS library (AID 1159586); details: recombinant PfPK6, Kinase-Glo ATP depletion luminescence
[7] = target: Protein kinase 7 (PK7), Plasmodium falciparum 3D7 (PF3D7_0213400) (UniProt Q7YTF7); assay: inhibition of Plasmodium PK7 catalytic activity – biochemical, TCAMS antimalarial set, Kinase-Glo luminescence (AID 1159587); details: recombinant PfPK7, Kinase-Glo ATP depletion luminescence
[8] = target: Calcium-dependent protein kinase 4 (Plasmodium falciparum (isolate 3D7)) (UniProt Q8IBS5); assay: PfCDPK4 kinase inhibitors, biochemical, TCAMS library (AID 1159588; cut-off not given, nearly all actives have IC50 up to about 0.91 µM); details: recombinant PfCDPK4, Kinase-Glo ATP depletion luminescence
Chain of Calcium-dependent protein kinase 4 (Plasmodium falciparum (isolate 3D7)) (Q8IBS5 whole entry, looked up): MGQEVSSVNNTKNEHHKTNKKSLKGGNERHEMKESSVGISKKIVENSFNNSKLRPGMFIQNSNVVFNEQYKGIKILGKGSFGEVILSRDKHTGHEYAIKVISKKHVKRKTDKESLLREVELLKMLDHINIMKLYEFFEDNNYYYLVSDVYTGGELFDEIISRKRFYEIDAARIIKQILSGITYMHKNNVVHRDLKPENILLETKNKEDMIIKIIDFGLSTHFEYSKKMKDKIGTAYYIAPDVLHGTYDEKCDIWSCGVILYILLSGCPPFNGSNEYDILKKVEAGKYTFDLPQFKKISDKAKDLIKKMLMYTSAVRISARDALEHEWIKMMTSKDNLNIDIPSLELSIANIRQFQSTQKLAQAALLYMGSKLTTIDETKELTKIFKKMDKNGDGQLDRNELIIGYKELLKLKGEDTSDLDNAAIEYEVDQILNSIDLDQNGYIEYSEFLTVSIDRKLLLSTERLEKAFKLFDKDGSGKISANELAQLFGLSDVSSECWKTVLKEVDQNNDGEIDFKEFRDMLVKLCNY

Chain of Protein kinase 7 (PK7), Plasmodium falciparum 3D7 (PF3D7_0213400) (Q7YTF7 1-343): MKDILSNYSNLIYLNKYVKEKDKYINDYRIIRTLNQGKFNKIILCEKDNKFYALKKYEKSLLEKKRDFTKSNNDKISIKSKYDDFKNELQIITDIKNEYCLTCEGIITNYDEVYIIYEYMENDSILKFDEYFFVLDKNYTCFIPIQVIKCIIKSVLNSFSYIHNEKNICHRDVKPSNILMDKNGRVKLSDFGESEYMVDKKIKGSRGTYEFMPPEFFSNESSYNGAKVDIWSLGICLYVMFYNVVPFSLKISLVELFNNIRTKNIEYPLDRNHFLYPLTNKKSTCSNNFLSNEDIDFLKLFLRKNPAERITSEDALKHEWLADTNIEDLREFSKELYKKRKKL
Chain of Calcium-dependent protein kinase 1 (Plasmodium falciparum (isolate 3D7)) (P62344 whole entry, looked up): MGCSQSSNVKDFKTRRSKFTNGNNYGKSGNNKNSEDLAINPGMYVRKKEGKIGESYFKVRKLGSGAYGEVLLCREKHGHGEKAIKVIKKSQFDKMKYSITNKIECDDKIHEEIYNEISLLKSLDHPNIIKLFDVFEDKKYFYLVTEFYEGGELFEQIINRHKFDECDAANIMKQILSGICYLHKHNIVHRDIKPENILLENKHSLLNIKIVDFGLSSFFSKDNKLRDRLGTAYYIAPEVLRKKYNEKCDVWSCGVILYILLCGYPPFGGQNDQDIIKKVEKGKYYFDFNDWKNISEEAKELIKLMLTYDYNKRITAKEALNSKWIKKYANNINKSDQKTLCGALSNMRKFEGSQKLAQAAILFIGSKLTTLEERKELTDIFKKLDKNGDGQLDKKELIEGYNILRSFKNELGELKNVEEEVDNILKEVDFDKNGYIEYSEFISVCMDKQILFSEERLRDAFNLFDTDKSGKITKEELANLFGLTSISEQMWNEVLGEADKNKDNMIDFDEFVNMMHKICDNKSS
Chain of Plasmodium falciparum protein kinase 6 (PK6, PF3D7_1337100) (Q8IDW1 1-305): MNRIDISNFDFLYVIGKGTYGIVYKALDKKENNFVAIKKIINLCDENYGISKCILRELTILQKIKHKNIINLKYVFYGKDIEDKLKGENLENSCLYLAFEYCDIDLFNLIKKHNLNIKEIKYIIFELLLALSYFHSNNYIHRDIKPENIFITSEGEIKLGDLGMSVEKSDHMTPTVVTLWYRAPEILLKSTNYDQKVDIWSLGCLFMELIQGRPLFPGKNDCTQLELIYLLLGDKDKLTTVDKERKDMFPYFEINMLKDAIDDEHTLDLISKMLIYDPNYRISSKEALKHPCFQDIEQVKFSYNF
Chain of L-lactate dehydrogenase (Plasmodium falciparum (isolate CDC / Honduras)) (Q27743 whole entry, looked up): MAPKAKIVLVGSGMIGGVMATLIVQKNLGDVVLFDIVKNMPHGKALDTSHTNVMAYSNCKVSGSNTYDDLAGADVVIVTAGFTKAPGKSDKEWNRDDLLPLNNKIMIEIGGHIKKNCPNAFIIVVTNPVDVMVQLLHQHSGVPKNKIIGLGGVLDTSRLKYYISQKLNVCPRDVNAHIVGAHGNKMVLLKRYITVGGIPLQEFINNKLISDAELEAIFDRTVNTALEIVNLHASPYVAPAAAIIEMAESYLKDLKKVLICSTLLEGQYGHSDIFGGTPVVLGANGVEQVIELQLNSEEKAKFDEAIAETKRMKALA

Row | SMILES | growth inhibition [1] | inhibition [2] | inhibition [3] | growth inhibition [4] | outcome [5] | outcome [6] | outcome [7] | outcome [8]
1 | Cc1cccc(C)c1C1CCN(CCCCNC(=O)c2cc3ccccc3[nH]2)CC1 | 18% | 46% | 4% | 90% (active) | inactive | inactive | inactive | inactive
2 | CS(=O)(=O)CCN(CCS(C)(=O)=O)Cc1ccc(-c2ccc3ncnc(Nc4ccc(OCc5cccc(F)c5)c(Cl)c4)c3c2)o1 | 27% | -2% | -3% | 90% (active) | inactive | inactive | inactive | inactive
3 | COc1ccc2nccc([C@@H](O)CN3CCC(NCCOc4ccccc4C(F)(F)F)CC3)c2c1 | 95% (active) | 2% | -5% | 98% (active) | inactive | inactive | inactive | inactive
4 | Cc1cc(C(=O)Nc2ccc(C)c(-c3nc(N(C(=O)c4ccc(F)c(C)c4)C4CCNCC4)nc4c3ccc(=O)n4-c3c(F)cccc3F)c2)ccc1F | 99% (active) | 4% | -3% | 99% (active) | inactive | inactive | inactive | inactive
5 | CCc1c(CCNCCCCCCNCCc2ccc(OC)c(OC)c2C)ccc(OC)c1OC | 1% | 16% | 5% | 98% (active) | inactive | inactive | inactive | inactive
6 | O=C(NCCN1CCCC1)c1cccc(-c2ccc(-c3nc4ccc(F)cc4[nH]3)cc2)c1 | 85% (active) | 33% | -3% | 99% (active) | inactive | inactive | inactive | inactive
7 | O=S(=O)(c1cccc(F)c1)c1ccc(Nc2ncnc3cc(Br)sc23)cc1Cl | 11% | 20% | -2% | 86% (active) | inactive | inactive | inactive | inactive
8 | Cc1cc2nc(-c3ccc(C(=O)NCc4cccc(F)c4)cc3)[nH]c2cc1C | 6% | -5% | -5% | 91% (active) | inactive | inactive | inactive | inactive
9 | COc1ccc(N2CCN(c3nc(N)c4cc(OC)c(OC)cc4n3)CC2C)cc1 (configuration not stated) | 0% | 8% | 0% | 95% (active) | inactive | inactive | inactive | inactive
10 | C=CCNC(CCCCC)c1ccc(OCCOc2ccc(C(CCCCC)NCC=C)cc2)cc1 (configuration not stated) | 48% | 100% (active) | -6% | 88% (active) | inactive | inactive | inactive | inactive
11 | Oc1ccccc1N1CCN(c2ccc(-c3nc4ccccc4[nH]3)cn2)CC1 | 50% (active) | -12% | -2% | 97% (active) | inactive | inactive | inactive | inactive
12 | COc1ccc(NC(=O)c2ccc3[nH]c(-c4ccc(Cl)cc4)cc3c2)cc1OCCN(C)C | 78% (active) | 32% | 2% | 100% (active) | inactive | inactive | inactive | inactive
13 | Cc1cc(N2CCCC2)nc(Nc2ccc(NC(=O)c3ccccc3F)cc2)n1 | 44% | 36% | -3% | 98% (active) | inactive | inactive | inactive | inactive
14 | COc1cc2c(cc1C(F)(F)F)N(C(=O)Nc1cc(F)c(F)c(-c3cccnc3)c1)CC2 | 15% | 20% | 3% | 90% (active) | inactive | inactive | inactive | inactive
15 | CCN(CC)CCN(Cc1ccc(-c2ccc(C(F)(F)F)cc2)nc1)C(=O)Cn1c(SCc2ccc(F)cc2)nc(=O)c2sccc21 | 66% (active) | 43% | -2% | 96% (active) | inactive | inactive | inactive | inactive
16 | CN1CCc2ccc(NC(=O)Nc3ccc(Cl)c(Cl)c3)cc2C1 | 22% | -10% | 1% | 80% (active) | inactive | inactive | inactive | inactive
17 | COc1cc(C(C)C)ccc1N1CCN(CCCCNC(=O)c2ccc(NC(=O)c3ccc(Cl)cc3)cc2)CC1 | 81% (active) | 25% | 3% | 98% (active) | inactive | inactive | inactive | inactive
18 | N#Cc1ccc(N(CCOC(=O)c2ccc(Br)s2)Cc2ccccc2C(F)(F)F)cc1C(F)(F)F | 48% | 8% | 3% | 82% (active) | inactive | inactive | inactive | inactive
19 | O=C(NC1CCCCC1)N(Cc1cccc(-c2cccc(CNC3CCCC3)c2)c1)C1CCN(Cc2ccccc2)CC1 | 90% (active) | 64% (active) | -7% | 96% (active) | inactive | inactive | inactive | inactive
20 | C[C@@H]1CN(c2cnn(Cc3ccc(NC(=O)Nc4ccc(-c5ccccc5)cc4)cc3)c(=O)c2Cl)C[C@H](C)N1 | 46% | 82% (active) | -3% | 100% (active) | inactive | inactive | inactive | inactive

Row | SMILES | growth inhibition [1] | inhibition [2] | inhibition [3] | growth inhibition [4] | outcome [5] | outcome [6] | outcome [7] | outcome [8]
21 | O=C1OC2(CN1CC1CCN(Cc3ccc(O)cc3Cl)C1)c1ccccc1-c1ccccc12 (configuration not stated) | 84% (active) | 16% | 2% | 84% (active) | inactive | inactive | inactive | inactive
22 | COc1ccc2nccc([C@@H](O)CN3CCC(NCc4nc5ccc(F)cc5[nH]4)CC3)c2c1 | 4% | 20% | -2% | 100% (active) | inactive | inactive | inactive | inactive
23 | O=C(Nc1ccc(C(F)(F)F)cc1)c1cccc(S(=O)(=O)NC2CCN(Cc3ccccc3)C2)c1 (configuration not stated) | -2% | 39% | -5% | 88% (active) | inactive | inactive | inactive | inactive
24 | COc1ccc(NC(=O)CSc2nc(-c3ccccc3Cl)ns2)cc1OC | 63% (active) | -1% | -2% | 97% (active) | inactive | inactive | inactive | inactive
25 | O=c1cc(NCCCCNCc2cccc(Cl)c2)[nH]c2ccccc12 | 41% | 2% | -3% | 98% (active) | inactive | inactive | inactive | inactive
26 | Cc1csc(-c2nc(NCc3cccnc3)ncc2-c2ccsc2)n1 | 74% (active) | -5% | -1% | 87% (active) | inactive | inactive | inactive | inactive
27 | c1ccc(-c2cc(NCCCCCCCCNc3cc(-c4ccccc4)nc4ccccc34)c3ccccc3n2)cc1 | 72% (active) | 36% | 1% | 101% (active) | inactive | inactive | inactive | inactive
28 | O=C(Nc1cccc(CN2CCCN(Cc3ccc(O)cc3)CC2)c1)c1ccc2ccccc2n1 | 22% | 13% | -1% | 90% (active) | inactive | inactive | inactive | inactive
29 | Cc1ccc(NC(=O)NC2CCN(CCCCCNC(=O)/C=C/c3ccc(Cl)c(Cl)c3)CC2)cc1C | 25% | 36% | -3% | 101% (active) | inactive | inactive | inactive | inactive
30 | CN1CCc2cc(O)c(NS(=O)(=O)c3ccc(-c4ccc(Cl)cc4)cc3)cc2CC1 | 3% | 7% | 3% | 104% (active) | inactive | inactive | inactive | inactive
31 | CCCc1nc2c(N3CC(NC(=O)/C=C/c4ccccc4)C3)cccc2n1C1CC1 | 68% (active) | 1% | 0% | 83% (active) | inactive | inactive | inactive | inactive
32 | O=C(Nc1ccc(Cl)cc1)c1cc(Cl)cc2[nH]c(C(F)(F)F)nc12 | 100% (active) | 87% (active) | 2% | 100% (active) | inactive | inactive | inactive | inactive
33 | Cc1cc(N[C@@H](Cc2ccccc2)C(=O)NCCc2ccccc2)nc(NCCc2cccs2)n1 | 84% (active) | 12% | 4% | 99% (active) | inactive | inactive | inactive | inactive
34 | CC(=O)Oc1c(C2CCN(CCCCNC(=O)c3ccc(NC(=O)c4ccc(Cl)cc4)cc3)CC2)ccc2c1CCCC2 | 80% (active) | 21% | 2% | 100% (active) | inactive | inactive | inactive | inactive
35 | CCCCCCNCc1c(O)ccc2c(CNCCCCCC)c(O)ccc12 | 100% (active) | 22% | -1% | 102% (active) | inactive | inactive | inactive | inactive
36 | CCC(C)NC(=O)CN1CN(c2ccccc2)C2(CCN(C(=O)c3ccc4ccccc4c3)CC2)C1=O (configuration not stated) | 78% (active) | -6% | -2% | 95% (active) | inactive | inactive | inactive | inactive
37 | CC[C@H](C)CNC(=O)c1ccnc(-c2cccc(CN(C)C3CCN(C)CC3)c2)c1 | 33% | -19% | -1% | 100% (active) | inactive | inactive | inactive | inactive
38 | CCOc1ccc(Cc2c(C)nc3nc(N)nc(N)c3c2C)cc1 | 7% | 63% (active) | 0% | 91% (active) | inactive | inactive | inactive | inactive
39 | CCNc1cc(-c2cccc(OC)c2)nc(Nc2ccc(F)cc2)n1 | 23% | 11% | 3% | 87% (active) | inactive | inactive | inactive | inactive
